Test results reported in PubChem BioAssay AID720648 (The Scripps Research Institute Molecular Screening Center, 2013).
Values joined by “and” are separate entries in the source; they are usually repeats but may differ in a detail not shown here. Equal entries are not always repeated. Among all 370,000 compounds or so, about 3,100 (0.84%) were called active.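 Rule for the calls: active = inhibition above the mean of compounds lying between control limits plus 3 SD, set per campaign (cut at about 8.5% in these data); inactive = the rest.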 Many of the other results were omitted from the sample, so actives are more common in it than they were. More than one record can exist for a structure, and the calls need not agree.

These molecules were tested against Disintegrin and metalloproteinase domain-containing protein 17 (Homo sapiens) (UniProt P78536) (assay: ADAM17 inhibitors, primary screen, biochemical, QFRET (AID 720648;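 note: 0% = DMSO-only wells as the low control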)). Details: recombinant ADAM17, EDANS/DABCYL FRET peptide cleavage; at 6.95 µM; stronger effect = higher value.
Sequence of Disintegrin and metalloproteinase domain-containing protein 17 (Homo sapiens) (P78536 215-824 limits assumed): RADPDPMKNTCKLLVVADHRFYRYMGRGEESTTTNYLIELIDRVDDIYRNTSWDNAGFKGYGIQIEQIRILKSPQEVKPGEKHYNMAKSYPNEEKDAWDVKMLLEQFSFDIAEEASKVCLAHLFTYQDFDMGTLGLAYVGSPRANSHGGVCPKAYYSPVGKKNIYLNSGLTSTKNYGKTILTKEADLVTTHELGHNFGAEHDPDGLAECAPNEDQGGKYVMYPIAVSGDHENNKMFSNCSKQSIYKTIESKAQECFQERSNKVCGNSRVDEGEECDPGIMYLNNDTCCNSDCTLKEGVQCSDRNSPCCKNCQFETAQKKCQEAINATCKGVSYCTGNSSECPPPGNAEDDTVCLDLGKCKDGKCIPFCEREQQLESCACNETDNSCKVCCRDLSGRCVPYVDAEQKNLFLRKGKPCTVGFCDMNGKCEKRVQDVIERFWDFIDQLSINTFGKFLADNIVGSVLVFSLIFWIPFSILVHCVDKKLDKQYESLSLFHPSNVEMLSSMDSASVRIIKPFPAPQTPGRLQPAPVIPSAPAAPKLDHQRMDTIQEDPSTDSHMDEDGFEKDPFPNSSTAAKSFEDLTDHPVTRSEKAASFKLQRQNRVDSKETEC

inhibition, inactive:
O=C1C(=O)N(Cc2ccc(-c3ccsc3)cc2)c2ccc(OC(F)(F)F)cc21 1.76%
Cc1ccc(S(=O)(=O)N2CCN(C(=O)COC(=O)CNC(=O)c3ccc(C(C)(C)C)cc3)CC2)c(C)c1 -2.11%
O=S1(=O)c2c(cccc2N2CC[C@H](O)C2)O[C@@H]2CCN1C2 -10.8%
CC(c1c[nH]c2ccccc12)c1c(-c2ccccc2)n(C)c2ccccc12 (stereo not drawn) -2.38%
COC(=O)[C@H](C(C)C)N(CCc1cn(Cc2ccccc2)nn1)S(=O)(=O)c1ccc(F)cc1Br -0.43%
COc1ccc(C(=O)OCCN(C)C2CN(Cc3cn(Cc4cccc(C)c4)nn3)S(=O)(=O)C2)cc1OC (stereo not drawn) 0%
COc1cccc(NC(=O)CCNS(=O)(=O)c2ccc3c(c2)oc(=O)n3C)c1 -2.66%
N#CCCN(C(=O)COC(=O)C1CCN(c2ccc(C(F)(F)F)cn2)CC1)c1ccc(F)cc1 -2.71%
Cc1cc(NC(=O)CSCC(=O)NC(C)c2ccccc2)no1 (stereo not drawn) -2.03%
O=C(CCl)NC1CCCCN(Cc2cccc(C(F)(F)F)c2)C1=O (stereo not drawn) -6.37%
O=C1[C@H]2[C@@H](c3ccc(Cl)cc3)N3C(=O)N(c4cccc(F)c4)C(=O)[C@@]3(Cc3ccccc3)[C@H]2C(=O)N1C1CCCCC1 -3.52%
COc1ccc2c(C(C)c3ccc(N)cc3)cn(C)c2c1 (stereo not drawn) 1.72%
COc1cc(C(=O)NNC(=O)c2ccc(S(=O)(=O)N3CCCCC3)cc2)cc(OC)c1OC 0.14%
COc1ccccc1C(=O)NC1CCCCN(C(C)C)C1=O (stereo not drawn) -7.08%
CCOC(=O)C1(Cc2ccccc2)CCN(Cc2cn(C(C)=O)c3ccccc23)CC1 -0.16%
Cc1cc(NC(=O)CN2C(=O)NC(CCc3ccccc3)C2=O)no1 (stereo not drawn) -0.8%
CCCC[C@H]1C2CC(OC(=O)NCc3ccccc3)C(C2)[C@H]2CCCCN21 (stereo partly drawn) -10.2%
C=CCN1C(=O)[C@H](CC(=O)NCCCN2CCCC2=O)[C@@]2(C(=O)OCC)CCCC=C12 -6.27%
O=C(c1cccc(C(F)(F)F)c1)N1CC[C@H]2[C@H](CCCN2Cc2cc(F)cc(F)c2)C1 -0.58%
O=C(Nc1cc(-c2ccccc2)nn1-c1ccccc1F)c1ccc([N+](=O)[O-])cc1 2.52%
COc1ccc(/C=C2\CC3(OC(C)=O)CCCN2C3)cc1 (stereo not drawn) -3.86%
COc1cccc(CNC(C)C(=O)Nc2ccc(S(=O)(=O)N3CCCC3)cc2)c1 (stereo not drawn) -0.82%
NC(c1csc(NC(=O)Nc2cccc(C(F)(F)F)c2)n1)C1CCCCC1 (stereo not drawn) 3.01%
COc1ccc(N2CCN(CCNS(=O)(=O)c3ccc(Cl)s3)CC2)cc1 -0.88%
COc1ccc(NC(=O)COC(=O)CNC(=O)C2CCCCC2)cc1 -0.83%
O=C(NN1C(=O)C2C3C=CC(C4CC34)C2C1=O)c1ccc(Cl)cc1 (stereo not drawn) -30.5%
O=C(CCCCCN1C(=O)C2C3C=CC(C3)C2C1=O)Nc1ccccn1 (stereo not drawn) 2.59%
CCCCC(=O)N[C@@H]1CC[C@@]23CCCN2C(=O)CCC[C@H]3[C@H]1C -6.42%
COC(=O)[C@]12C[C@H](CC(=O)N3CCOCC3)C(=O)N(Cc3ccc(Cl)cc3Cl)C1=C[C@H](COCc1ccccc1)O[C@@H]2C 0.56%
CCOc1ccc(Oc2c(Cl)cnn(-c3ccc(C)cc3)c2=O)cc1 -4.44%
Fc1ccc2nc(COCc3nc4ccc(F)cc4[nH]3)[nH]c2c1 -1.4%
Cc1ccc(-n2c(Cc3cccs3)nnc2SCC(=O)OC(C)C)cc1 -0.84%
C=CCC[C@H](Cc1ccc(F)cc1)C(=O)OC[C@H](C)NC(=O)[C@H](CC=C)CC(=O)N(CCO)Cc1ccccc1 0.15%
Cc1cc(NC(=O)c2ccccc2C)no1 -1.75%
Cc1ccc(-n2c(SCC(=O)Nc3ccc(S(=O)(=O)Nc4nccs4)cc3)nnc2-c2cccnc2)cc1 5.12%
COc1ccc(C#CCNCc2ccc(OC)cc2OC)cc1 -5.67%
CCC(CO)Nc1cccc2c1S(=O)(=O)N(Cc1cn(Cc3ccccc3C(F)(F)F)nn1)Cc1ccccc1O2 (stereo not drawn) -3.41%
Cc1ccccc1NC(=O)C1CCN(c2ncccn2)CC1 -12.7%
CC1=CC(C)(C)NC(=S)N1c1ccccc1 -5.69%
COc1ccc(Cn2cc(COC(=O)N(C)Cc3ccccc3)nn2)cc1 -3.38%
COc1cccc(Cn2cc(COC(=O)Nc3ccc(F)cc3)nn2)c1 -1.05%
COc1ccc(C(c2nnnn2C2CCCC2)N2CCN(C/C=C/c3ccccc3)CC2)cc1 (stereo not drawn) -1.95%
O=C(CSc1nnc(C2CC2)n1Cc1ccccc1)Nc1cccnc1Cl -2.91%
CCOc1ccc(CCNC(=O)COC(=O)C2CCN(c3ccc(C(F)(F)F)cn3)CC2)cc1OCC -1.24%
O=C(NCC1COc2ccccc2O1)c1ccc(NC(=O)c2cc(F)ccc2F)cc1 (stereo not drawn) 2.47%
N#Cc1ccc(OC[C@@H](O)CN2CCC(C(O)(c3ccccc3)c3ccccc3)CC2)c(F)c1 0.92%
O=C(OCC#CCSc1nnc(-c2ccco2)o1)c1ccc(F)cc1 -3.45%
Cc1nc(CNc2ncnc3ccc(-c4ccc5c(c4)OCO5)cc23)cs1 -54.3%
CCOc1ccccc1NC(=O)NC1CCCCCCC1 2.55%
O=C(COC(=O)c1ccccn1)NNC(=O)c1ccc(Br)cc1 0.32%
CCn1c(=O)n2n(c1=O)[C@@]1(C=C3CCCC[C@H]32)N=C(NC(=O)c2ccccc2)N(Cc2ccccc2)[C@H]1Cc1ccccc1 5.91%
CN1C(=O)C(CC(=O)Nc2ccccc2)S/C1=N/c1nccs1 (stereo not drawn) -3.53%
CN(NS(=O)(=O)c1cccs1)c1ncc(C(F)(F)F)cc1Cl -1.66%
Cc1ccc(C2CC(c3cccc(NS(C)(=O)=O)c3)=NN2S(C)(=O)=O)cc1 (stereo not drawn) -2.2%
CC(=O)C1(C(=O)Nc2nccs2)CC(c2ccccc2C(F)(F)F)=NO1 (stereo not drawn) -1.77%
CC(C)(C)CC(=O)Nc1nc(C(N)Cc2ccc(C(F)(F)F)cc2)cs1 (stereo not drawn) -1.9%
CCN1C(=O)[C@H]2[C@@H](c3ccc(-c4ccc(OC)cc4)cc3)N[C@@](Cc3ccccc3)(C(=O)OC)[C@H]2C1=O -1.71%
Cc1ccc(S(=O)(=O)N2C[C@]3(O)C[C@@H]4C(=O)N(c5ccccc5)C(=O)[C@@H]4C[C@]3(OC(=O)NC3CC3)C2)cc1 -1.11%
O=[N+]([O-])c1ccc(N2CCN(S(=O)(=O)c3ccc4ccccc4c3)CC2)cc1NCc1ccco1 -3.62%
CCCC(=O)Nc1cccc(NC(=S)NC(=O)C(C)Oc2ccc(Cl)cc2Cl)c1 (stereo not drawn) 2.78%
COc1ccc(CN2C(=O)N3Cc4cc(OC)ccc4C3CS2(=O)=O)cc1 (stereo not drawn) -0.79%
CC(CCN1CCC(C(O)(c2ccccc2)c2ccccc2)CC1)Oc1ccc([N+](=O)[O-])cc1Cl (stereo not drawn) 6.8%
CCCCN=C1N/C(=C\c2ccco2)C(=O)N1c1ccccc1 -3.3%
Cc1ccc(NC(=O)CCNS(=O)(=O)c2ccc3c(c2)oc(=O)n3C)cc1C 1.53%
O=C(NCc1cccs1)C1CCN(S(=O)(=O)c2ccccc2[N+](=O)[O-])CC1 1.09%
Cc1cccc(C(=O)Nc2c(-c3ccc(F)cc3)nc3ncccn23)c1 -94.5%

inhibition, active:
CCCn1nc(C(=O)NNC(=O)CSCC(=O)Nc2cc(C)on2)c2ccccc2c1=O 11.3%
Cc1ccc(OCCOCCOc2ccc(Br)cc2/C=N\NC(=O)c2ccncc2)cc1 10%
O=C(c1ccccc1)N1CCN(c2ccc([N+](=O)[O-])c(NCc3ccco3)c2)CC1 9.15%
CC(C)C(=O)Nc1cccc(NC(=S)NC(=O)C(c2ccccc2)c2ccccc2)c1 9.39%
O=C(CC1SC(=Nc2ccccc2)N(Cc2ccccn2)C1=O)Nc1cccc(Cl)c1 (stereo not drawn) 9.62%
C[C@@]12C(=O)N(c3cccc(Br)c3)C(=O)N1[C@H](c1ccc(Cl)cc1)[C@@H]1C(=O)N(C3CCCCC3)C(=O)[C@@H]12 13.3%
CN(C(=O)c1cccc(NC(=O)Cc2cccc([N+](=O)[O-])c2)c1)C1CCCCC1 10.3%
COc1ccc(CC(=O)c2ccc(O)cc2O)cc1OC 9.65%
Cc1ccc(C)c(NC(=S)NNC(=S)Nc2ccc(C(C)C)cc2)c1 11%
Cc1ccc(S(=O)(=O)NCCSc2ccccc2)cc1[N+](=O)[O-] 10.7%
N/C(Cc1ccc([N+](=O)[O-])cc1)=N\OC(=O)COc1ccc2ccccc2c1 10.8%
O=C(Cc1ncc(C(F)(F)F)cc1Cl)Nc1cccc(Br)c1 10.2%
O=C1[C@H]2[C@@H](c3ccc(C(F)(F)F)cc3)N[C@]3(CCCN(Cc4ccc(Br)cc4)C3=O)[C@H]2C(=O)N1Cc1ccccc1 13.7%
COc1ccc(CCN(C(=O)COc2ccccc2)c2nc(-c3ccccc3)cs2)cc1OC 9.24%
CC(C)(C)c1ccc(S(=O)(=O)NCC2CCN(C(=O)C(=O)c3cc4ccccc4o3)CC2)cc1 9.75%
C=CC(COCc1ccccc1)N(CC(=O)OC)S(=O)(=O)c1cc(Br)ccc1OC (stereo not drawn) 9.3%

inhibition, 9.32% (active) and 1.43% (inactive):
CCOc1ccc(N2C(=O)CC(N(CCc3ccc(OC)c(OC)c3)C(=S)Nc3ccccc3)C2=O)cc1 (stereo not drawn)
